Screening data from PubChem BioAssay.
This is a sample that favours compounds with a hit; in the whole collection about 5.4% have one here.
12-hLO inh: qHTS Assay for Inhibitors of 12-hLO (12-human lipoxygenase) | Polyunsaturated fatty acid lipoxygenase ALOX12 (Homo sapiens), P18054 | Potency, µM (top dose mostly 57.1 µM), for the others: top-dose activity change, negative = inhibition, hits mostly inhibitors | hit rate 0.12% among 150,000 | purified 12-hLO, xylenol orange hydroperoxide absorbance; note: potency is the fitted concentration of half-maximal effect; nearly all actives have a fitted effect of over 55% in size
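Purified human 12hLO (150 nM final) was preincubated with compounds for 15 min at room temperature in 25 mM Hepes pH 7.0, 0.01% Triton X-100, then reacted with 40 uM arachidonic acid for 30 min. Hydroperoxide was detected with ferrous iron/xylenol orange.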
IMPase Li cell: qHTS Assay for Identifying the Cell-Membrane Permeable IMPase Inhibitors: Potentiation with Lithium; hit rate 0.35% among 210,000; AID 1457, 2008; CHO-M1 cells, IP1 TR-FRET (IP-One), carbachol + lithium; Potency, µM (titrated, usually from 59.4 µM), without a hit: at the top dose activity, negative = IMPase inhibition, most hits filed as inhibitors;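 note: IP1 builds up when IMPase is blocked and the TR-FRET signal falls; potency is the fitted concentration of half-maximal effect; plate controls were basal vehicle for no effect and high inhibitor control for full effect; nearly all actives have a fitted effect of over 50% in size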
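Concentration–response in CHO-M1 cells, lithium-potentiated; 30 min at 37C. IP1 detected by competitive TR-FRET after 10 min lysis at RT. Hill-fitted AC50.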
15-hLO-2 inh: qHTS Assay for Inhibitors of 15-hLO-2 (15-human lipoxygenase 2) | Potency, µM (highest dose often 57.1 µM), for inactives: top-dose activity change, negative = inhibition, actives largely listed as inhibitors | AID 881, 2007 | hit rate 0.56% among 110,000 | purified 15hLO-2, xylenol orange hydroperoxide absorbance | Polyunsaturated fatty acid lipoxygenase ALOX15B (Homo sapiens), O15296; note: potency is the fitted concentration of half-maximal effect; nearly all actives have a fitted effect of over 60% in size
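Screening format was qHTS against 50 nM purified 15hLO-2 in Hepes pH 7.5 with detergent. Activity follows hydroperoxide formation from 45 uM arachidonic acid, measured as 573:405 nm absorbance ratio of the ferric-xylenol orange complex.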
IMPase inh: qHTS Assay for Identifying the Cell-Membrane Permeable IMPase Inhibitors | CHO-M1 cells, IP1 accumulation, HTRF TR-FRET ratio | 120,000 tested, under 10 active | inhibition (IP1 accumulation), % at 46.1 µM | AID 901, 2007; active = well fitted curve in the direction sought with a large enough effect in the signal ratio, not every such curve was filed as active; inconclusive = small, poorly fitted or top-dose-only effect, or a change in a side signal; inactive = no such curve, though single readings can be large or run the other way; the % refers to the signal ratio;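 note: cells stimulated with carbachol in lithium chloride buffer; plate controls were DMSO basal wells for no effect and reference inhibitor wells for full effect; higher means more IMPase inhibition seen as more IP1 and lower FRET ratio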
Target sequence (P97697 whole entry, looked up): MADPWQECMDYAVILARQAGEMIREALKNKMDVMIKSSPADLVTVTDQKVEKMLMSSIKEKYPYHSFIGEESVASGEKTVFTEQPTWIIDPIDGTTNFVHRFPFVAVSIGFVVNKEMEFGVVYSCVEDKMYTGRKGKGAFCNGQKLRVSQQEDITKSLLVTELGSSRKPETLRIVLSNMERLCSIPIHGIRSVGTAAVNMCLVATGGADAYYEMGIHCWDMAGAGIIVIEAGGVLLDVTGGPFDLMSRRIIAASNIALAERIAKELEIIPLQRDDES
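Seeded CHO-M1 cells were dosed with compound at up to 46 uM, stimulated with carbachol for 30 min, then lysed in IP-One detection reagents. Higher IP1 lowers the TR-FRET signal.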
HPGD inh: qHTS Assay for Inhibitors of HPGD (15-Hydroxyprostaglandin Dehydrogenase); 15-hydroxyprostaglandin dehydrogenase [NAD(+)] (Homo sapiens), P15428; hit rate 4.3% among 150,000; Potency, µM, inactives show at the top dose activity change, negative = inhibition, actives largely listed as inhibitors; purified HPGD, NADH fluorescence kinetic, PGE2 substrate; active = well fitted inhibition curve with a large enough effect, not every such curve was filed as active; inconclusive = small, poorly fitted or top-dose-only effect, or another doubt; inactive = no such curve, though single readings can be large or run the other way; note: potency is the fitted concentration of half-maximal effect
Target sequence (P15428 whole entry, looked up): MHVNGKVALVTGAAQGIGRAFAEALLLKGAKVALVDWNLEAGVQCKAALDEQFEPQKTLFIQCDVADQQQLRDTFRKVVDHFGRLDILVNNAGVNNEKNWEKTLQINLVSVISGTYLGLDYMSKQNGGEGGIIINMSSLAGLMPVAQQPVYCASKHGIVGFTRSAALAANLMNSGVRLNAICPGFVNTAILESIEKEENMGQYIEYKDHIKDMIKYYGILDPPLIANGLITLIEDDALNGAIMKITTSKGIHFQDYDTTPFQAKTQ
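NADH formation kinetics: reaction with 30 uM PGE2 and 1 mM NAD+ (final), 20 nM enzyme, Tris-HCl pH 8 with Tween 20, after 15 min compound preincubation at room temperature. Fluorescence change, last versus first of five reads.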
PNC inhibitor: High Content Assay for Compounds that inhibit the Assembly of the Perinucleolar Compartment; PC3M PTB-GFP, PNC prevalence imaging, 16 h; active compounds read low; activity change (PNC), negative = inhibition, % at 10 µM; hit rate 3.1% among 140,000;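 active = readout at or below -70, meaning at least 70% loss of cells showing the perinucleolar compartment, a nuclear body marking cancer cells; inconclusive = readout between -30 and a set limit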;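 note: plate controls were DMSO wells for no effect and camptothecin positive control wells for full effect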
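PC3M cells stably expressing PTB-GFP, 750–1000 cells/well, treated 16 h at 37 °C with compound (23 nl of library stock), in duplicate. After paraformaldehyde fixation and Hoechst stain, imaged at 20x; PNC prevalence scored by image analysis.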
An asterisk follows results filed as active; ? = inconclusive; / = no result shown; [ ] = dose if it differs, or a comment. Unless noted, calls come from the whole dose curve; as a rule, active = well fitted curve in the direction sought with a large enough effect; inconclusive = small, poorly fitted or top-dose-only effect, or another doubt; inactive = no such curve, though single readings can be large; an effect the other way counts as inactive or inconclusive. Unless noted, % is set by controls: 0 for no effect and ±100 for the full control effect.

SMILES	12-hLO inh	IMPase Li cell	15-hLO-2 inh	IMPase inh	HPGD inh	PNC inhibitor
N#Cc1ccc(CSc2nc(-c3cccs3)c3c(c2C(=O)O)CCCC3)cc1	-5%	/	/	/	18µM*	/
COC(=O)c1cc(CC(=O)c2ccc(O)cc2O)c(C)o1	-15%	-2%[38.3 µM]	/	-3	16µM*	32
O=C1/C(=C/c2ccc(N3CCOCC3)o2)SC(=Nc2ccccc2)N1CCc1c[nH]c2ccccc12	?	12%[38.3 µM]	4µM*	7	-18%	?
O=c1c(C(c2ccc(O)cc2)c2c(O)nc3n(c2=O)CCS3)c(O)nc2n1CCS2	-16%	-11%[38.3 µM]	10%	-4	13µM*	14
Cc1ccc(NC2c3ncccc3C(=O)N2c2ccccc2C)cc1C (centres undefined)	-23%	13%[38.3 µM]	?	-4	16µM*	8
CC(C)(C)C(=O)OCOP(=O)(OCOC(=O)C(C)(C)C)C(C)(Oc1ccc(O)cc1)P(=O)(OCOC(=O)C(C)(C)C)OCOC(=O)C(C)(C)C	-25%[0.00818 µM]	-18%	28%[0.0915 µM]	/	-3%	/
CCN(CC)CCCCn1c(-c2ccccc2)nc2c(NC3CCCCC3)nc(C)nc21	-5%	10%	9%	/	?	/
Cc1ccc2oc(-c3cccc(NC(=O)c4ccc(Br)o4)c3C)nc2c1	1%	20%[38.3 µM]	2%	1	3%	?
CCOC(=O)c1[nH]c(C)c(C(=O)NC2CCCC2)c1C	6%	-5%[38.3 µM]	4%	-7	18µM*	9
N=c1c2c(n(Cc3ccc(Br)cc3)c3c1CCC3)CCCC2	2%	4%	/	/	-1%	-123*
Cc1c(C(=O)NCCSCc2ccc(Cl)cc2Cl)cccc1[N+](=O)[O-]	-10%	23%[38.3 µM]	-20%	4	22µM*	11
COCC(C)NC(=O)CSc1nnc(-c2cccc(S(=O)(=O)N3CCCCC3)c2)o1 (centres undefined)	/	8%	/	/	/	/
C[C@@H](CSC(=N)N)C(N)=O	-3%[11.4 µM]	2%	-1%[11.4 µM]	/	-4%	/
O=C(C1c2ccccc2Oc2ccccc21)N1CCN(c2ccc(Cl)cc2)CC1	7%	47%[38.3 µM]	-7%	7	-14%	-89*
COc1cccc([C@@H]2Oc3ccc(OC)cc3C(=O)[C@H]2OC(=O)NCCOc2ccccc2)c1	/	-13%	/	/	-14%	/
CC(CO)(CO)Nc1ncnc2ccccc12	2%[11.4 µM]	-5%	4%[11.4 µM]	/	-2%	/
CCOc1ccc2cc(C#N)c(SCC(=O)N3CCOCC3)nc2c1	-10%	2.8µM*	-6%	-20	?	?
CC1CCC(C(C)C)C2=C1C(C#N)(C#N)C(C#N)(C#N)C(c1ccccc1)N2 (centres undefined)	-28%	-6%[38.3 µM]	10µM*	24	-13%	-8
CN1Cc2cc(C(=O)c3ccccc3O)cnc2NC1=O	-6%	2%[38.3 µM]	-22%	?	25µM*	?
COCCCn1c2nc3ccccc3nc2c2c(=O)n(-c3ccccc3OC)cnc21	1%	25%[38.3 µM]	-2%	-4	-20%	16
N#Cc1c(NC(=O)CN2CCN(C(=O)c3ccco3)CC2)sc2c1CCCCC2	1%	-13%[38.3 µM]	6%	8	8.9µM*	-26
Cc1nc2cccc([N+](=O)[O-])c2n1CCCN(C)C	2%[11.4 µM]	-2%	-4%[11.4 µM]	/	-1%	/
C#C[C@]1(O)CCC2C3CCC4=Cc5oncc5C[C@@]4(C)C3CC[C@@]21C (some centres undefined)	-8%	/	-12%	/	-16%	/
CSc1ccccc1C(=O)NCc1ccccc1C	/	3%	/	/	/	/
O=C(NCCSc1ccccc1)c1ccc(Br)cc1	-1%	0%	/	/	-15%	-10
SMILES	12-hLO inh	IMPase Li cell	15-hLO-2 inh	IMPase inh	HPGD inh	PNC inhibitor
Nc1ncnc2c1ncn2[C@@H]1O[C@H](COP(=O)(O)OP(=O)(O)OP(=O)(O)OP(=O)(O)OC[C@@H]2O[C@H](n3cnc4c(N)ncnc43)[C@@H](O)[C@@H]2O)[C@H](O)[C@H]1O	/	10%	/	/	8%	/
CC(C)(C)OC(=O)NCCc1nnc(S(=O)(=O)Cc2ccc(Cl)cc2Cl)o1	-1%	0%[38.3 µM]	-23%	11	2.5µM*	-4
COc1cc(-c2nn3c(-c4ccco4)nnc3s2)cc(OC)c1OC	-3%	-6%[38.3 µM]	-4%	-4	-15%	-29
COc1cc(O)c(C(=O)/C=C/c2ccc(OC)c(O)c2)c(OC)c1	-28%	36%	?	/	7.9µM*	/
CCCCNC(=S)Nc1ccc([N+](=O)[O-])cc1	1%	9%	/	/	-10%	?
Cc1cc(C)nc(SCc2nnc(SCC#N)n2-c2cccc(Cl)c2)n1	-1%	-5%[38.3 µM]	1%	9	16µM*	-8
CCC(O)OC(O)CC (centres undefined)	6%	-9%	3%	/	-3%	/
CC1=NNC(=O)C1CCC(=O)N/N=C/C(Br)=C/c1ccccc1 (centres undefined)	1%	/	/	2	/	-115*
COCCNc1ncnc2ccc(-c3ccc(C(=O)N(C)C)cc3)cc12	/	7%	5%	/	/	/
CC(=O)NCCNc1ncnc2ccc(-c3ccccc3C#N)cc12	/	?	8%	/	/	/
COc1cc2c(cc1OC)-c1c(oc3cc(O)cc(O)c3c1=O)CO2	-5%	12%	?	/	-16%	/
N#C/C(=C\NC(=S)c1ccncc1)c1nc2ccccc2s1	1%[11.4 µM]	-19%	-3%[11.4 µM]	/	-17%	/
COc1ccc(CCCc2nnc(SCC(=O)Nc3ccc(Cl)cc3)o2)cc1	/	/	/	8	/	/
Cc1cc(C)c(C#N)c(SCC2COc3ccccc3O2)n1 (centres undefined)	-15%	-26%[38.3 µM]	0%	?	14µM*	-24
CCC(C)Sc1nc2c(c(=O)[nH]c(=O)n2C)n1CCc1ccccc1 (centres undefined)	-2%	1%	/	3	-16%	162
O=C(c1ccco1)N(Cc1ccco1)c1ccc(O)cc1	-4%	3%[38.3 µM]	-10%	2	-1%	-96*
CCCCCC(=O)Nc1sc(C)c(C)c1C#N	-10%	0%	/	/	25µM*	?
Cc1ccc(C)c(/C(O)=C2\C(=O)C(=O)N(Cc3cccnc3)C2c2cccnc2)c1 (centres undefined)	-11%	7.1µM*	1%	-24	25µM*	5
COc1ccc(OC)c(NC2=C(c3ccccc3)C(=O)c3ccccc32)c1	/	/	/	13	/	/
COC(=O)C1=CN(C)C=C(C(=O)OC)C1c1ccccc1Cl	-2%	1%	/	?	?	-109*
O=C(Nc1ccc(S(=O)(=O)N2CCCCC2)cc1)c1ccccc1Cl	2%	-3%[38.3 µM]	-2%	5	0%	30
Cc1cccc(NS(=O)(=O)c2ccc(Cl)c(C(=O)O)c2)c1	-3%	/	/	/	-9%	/
CCCC(=O)Nc1ccc(NC(=O)c2ccccc2Cl)nc1	-1%	17%[38.3 µM]	4%	?	-2%	-84*
